Source: PubChem BioAssay (NCATS)
Inconclusive results are not listed. Activity calls are given as the source filed them. Calls follow the shape of the dose curve; as a rule, active = well fitted curve in the direction sought with a large enough effect; inconclusive = small, poorly fitted or top-dose-only effect, or another doubt; inactive = no such curve, though single readings can be large; an effect the other way counts as inactive or inconclusive.

Experiments:
[1] = target: Cytochrome P450 2C9 (Homo sapiens) (UniProt P11712); test: qHTS Assay for Inhibitors and Substrates of Cytochrome P450 2C9 (AID 883); also: potency is read from the fitted curve at half-maximal effect; nearly all actives have a fitted effect of over 60% in size
Chain of Cytochrome P450 2C9 (Homo sapiens) (P11712 whole entry, looked up): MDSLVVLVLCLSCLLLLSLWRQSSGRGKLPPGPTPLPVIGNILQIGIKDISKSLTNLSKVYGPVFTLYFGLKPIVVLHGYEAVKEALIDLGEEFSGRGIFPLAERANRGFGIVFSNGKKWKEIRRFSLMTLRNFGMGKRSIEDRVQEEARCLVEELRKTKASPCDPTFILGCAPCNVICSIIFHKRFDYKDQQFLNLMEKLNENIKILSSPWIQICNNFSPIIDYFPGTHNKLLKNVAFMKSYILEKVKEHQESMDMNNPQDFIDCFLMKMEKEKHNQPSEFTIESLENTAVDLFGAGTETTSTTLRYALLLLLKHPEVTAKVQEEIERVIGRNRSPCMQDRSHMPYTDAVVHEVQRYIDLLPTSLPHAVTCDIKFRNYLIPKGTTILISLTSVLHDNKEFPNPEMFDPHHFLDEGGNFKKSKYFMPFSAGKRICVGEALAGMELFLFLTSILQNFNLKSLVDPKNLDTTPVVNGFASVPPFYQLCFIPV
Outline: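 CYP2C9 deoxyluciferin hydroxylation, 37C, 60 min with NADPH regeneration; 10nM enzyme, 100uM Luciferin-H (KM). Glo detection reagent stopped reaction; luminescence normalized to sulphaphenazole (57uM) full inhibition.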

[2] = target: Cytochrome P450 3A4 (Homo sapiens) (UniProt P08684); test: qHTS Assay for Activators of Cytochrome P450 3A4 (AID 885); also: nearly all actives have a fitted effect of over 65% in size
Chain of Cytochrome P450 3A4 (Homo sapiens) (P08684 whole entry, looked up): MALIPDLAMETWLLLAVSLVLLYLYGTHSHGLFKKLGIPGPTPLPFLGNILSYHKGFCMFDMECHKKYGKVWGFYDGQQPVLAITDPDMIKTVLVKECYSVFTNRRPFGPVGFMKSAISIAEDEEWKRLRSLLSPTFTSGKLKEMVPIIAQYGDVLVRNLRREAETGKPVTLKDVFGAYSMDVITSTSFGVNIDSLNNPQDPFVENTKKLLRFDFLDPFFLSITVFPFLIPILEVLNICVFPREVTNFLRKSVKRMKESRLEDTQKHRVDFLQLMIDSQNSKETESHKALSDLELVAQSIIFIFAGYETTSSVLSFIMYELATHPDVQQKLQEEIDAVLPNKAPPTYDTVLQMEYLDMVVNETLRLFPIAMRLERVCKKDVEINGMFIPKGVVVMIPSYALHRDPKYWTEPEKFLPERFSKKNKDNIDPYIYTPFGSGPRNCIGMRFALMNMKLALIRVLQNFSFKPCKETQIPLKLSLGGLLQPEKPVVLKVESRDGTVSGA
Outline: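 Activators are scored by enhanced luminescence from CYP3A4 conversion of luciferin-PPXE (25uM, equal to KM) to luciferin, after 60 min at RT with an NADPH-regenerating system.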

[3] = target: Cytochrome P450 2C19 (Homo sapiens) (UniProt P33261); test: qHTS Assay for Inhibitors and Substrates of Cytochrome P450 2C19 (AID 899); also: potency is read from the fitted curve at half-maximal effect; nearly all actives have a fitted effect of over 60% in size
Chain of Cytochrome P450 2C19 (Homo sapiens) (P33261 whole entry, looked up): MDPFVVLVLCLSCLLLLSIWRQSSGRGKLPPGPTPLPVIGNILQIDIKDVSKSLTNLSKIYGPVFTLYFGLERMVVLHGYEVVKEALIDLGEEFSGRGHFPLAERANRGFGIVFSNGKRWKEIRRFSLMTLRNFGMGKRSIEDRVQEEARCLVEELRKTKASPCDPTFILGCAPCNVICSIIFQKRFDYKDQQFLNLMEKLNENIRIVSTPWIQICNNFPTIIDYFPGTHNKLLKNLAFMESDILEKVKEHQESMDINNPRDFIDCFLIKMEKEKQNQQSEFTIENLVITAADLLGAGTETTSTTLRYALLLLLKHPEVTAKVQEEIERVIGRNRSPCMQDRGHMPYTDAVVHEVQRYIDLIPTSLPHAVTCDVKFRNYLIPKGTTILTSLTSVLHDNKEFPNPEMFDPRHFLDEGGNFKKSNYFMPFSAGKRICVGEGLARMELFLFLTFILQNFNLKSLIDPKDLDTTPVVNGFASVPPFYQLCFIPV
Outline: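 In 50mM KPO4, the reaction held 5nM enzyme and KM-level (10uM) Luciferin-H EGE; it ran 60 min at 37C after NADPH regeneration and a 10 min compound preincubation. Luminescence values were scaled to 57uM ketoconazole as complete inhibition.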

[4] = qHTS Assay for Identification of Small Molecule Antagonists for Thrombopoietin (TPO) Signaling Pathway (AID 918); details: TPO-dependent cell signaling reporter, antagonist mode; also: potency is read from the fitted curve at half-maximal effect; nearly all actives have a fitted effect of over 60% in size
Outline: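 Inhibitors of TPO signaling are sought by stimulating IL-3-starved murine Ba/F3 cells (human TPO receptor, Glycoprotein IIb-driven luciferase) with TPO at its EC50 of 26 pM alongside compound. After 24 hrs at 37 C, reporter luminescence is measured.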

[5] = target: Alpha-galactosidase (Coffea arabica) (UniProt Q42656); test: Counterscreen for Glucocerebrosidase Inhibitors: qHTS Assay for Coffee Bean alpha-Galactosidase at pH 4.5 (AID 957); also: series mostly up to about 77 µM
Chain of Alpha-galactosidase (Coffea arabica) (Q42656 whole entry, looked up): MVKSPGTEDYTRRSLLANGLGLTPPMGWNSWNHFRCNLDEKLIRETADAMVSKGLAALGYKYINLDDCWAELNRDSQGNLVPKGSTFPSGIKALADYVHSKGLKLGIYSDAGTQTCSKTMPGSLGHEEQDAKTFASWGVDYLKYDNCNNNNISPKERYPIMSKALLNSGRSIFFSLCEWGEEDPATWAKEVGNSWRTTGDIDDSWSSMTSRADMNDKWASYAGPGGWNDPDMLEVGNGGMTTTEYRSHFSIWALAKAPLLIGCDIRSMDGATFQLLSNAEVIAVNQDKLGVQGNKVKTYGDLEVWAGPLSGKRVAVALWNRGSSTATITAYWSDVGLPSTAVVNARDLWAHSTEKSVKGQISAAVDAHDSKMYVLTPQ
Outline: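 Enzyme is added first (2 nM final), then compounds titrated from 0.7 nM to 77 uM, then 80 uM 4-methylumbelliferyl alpha-D-galactopyranoside; after 20 min at room temperature a pH 10 NaOH/glycine stop precedes fluorescence reading at 365/440 nm.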

[6] = qHTS for differential inhibitors of proliferation of Plasmodium falciparum line 7G8 (AID 1815);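 also: potency is read from the fitted curve at half-maximal effect; parasite growth measured after three days of incubation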
[7] = qHTS for differential inhibitors of proliferation of Plasmodium falciparum line GB4 (AID 1816); details: Potency: Plasmodium falciparum GB4 proliferation inhibition;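 also: potency is read from the fitted curve at half-maximal effect; parasite growth measured after 72 h incubation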
[8] = qHTS for differential inhibitors of proliferation of Plasmodium falciparum line 3D7 (AID 1876); also: potency is read from the fitted curve at half-maximal effect
[9] = qHTS for differential inhibitors of proliferation of Plasmodium falciparum line Dd2 (AID 1882); details: Potency: Plasmodium falciparum Dd2 proliferation inhibition; also: potency is read from the fitted curve at half-maximal effect; nearly all actives have a fitted effect of over 65% in size
Outline: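 SYBR Green DNA fluorescence (ex 485, em 535 nm) after overnight lysis quantifies parasite growth; compound exposure lasted 72 h at 37 C on infected red cells at 2.5% hematocrit, 0.3% parasitemia (final). Artemisinin 0.29 uM and vehicle wells define normalization.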

[10] = qHTS for differential inhibitors of proliferation of Plasmodium falciparum line W2 (AID 1883); details: Potency: Plasmodium falciparum W2 proliferation inhibition;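 also: potency is read from the fitted curve at half-maximal effect; parasites grown with compound for 72 h before lysis and staining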
[11] = qHTS for differential inhibitors of proliferation of Plasmodium falciparum line HB3 (AID 1886); details: Potency: Plasmodium falciparum HB3 proliferation inhibition;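 also: potency is read from the fitted curve at half-maximal effect; parasites grown with compound for 72 h before SYBR Green readout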
[12] = High Content Imaging Cell-Based qHTS for Inhibitors of the mTORC1 Signaling Pathway in MEF (Tsc2-/-, p53-/-) Cells (AID 2666);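 also: percent of cells scored positive for phospho-rpS6 Ser235/236 immunostaining by imaging; potency is read from the fitted curve at half-maximal effect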
Outline: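 Inhibition of rpS6 phosphorylation is measured by immunofluorescence imaging in empty-vector Tsc2-/-, p53-/- mouse embryonic fibroblasts after 24 hrs compound exposure at 37 degree Celsius. Results are reported as % positive cells per well.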

[13] = High Content Imaging Cell-Based qHTS for Inhibitors of the mTORC1 Signaling Pathway in MEF Cells (AID 2667); also: potency is read from the fitted curve at half-maximal effect
Outline: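 Fixed-cell imaging of phospho-S6 (Ser235/236, Alexa-488) after 24 hrs of compound treatment at 37 degree Celsius. Signal was normalized to Hoechst, and thresholds from the highest and lowest wells split cells into % active versus % non-active.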

[14] = Cytometry Cell-Based qHTS for Inhibitors of the mTORC1 Signaling Pathway in MEF cells (AID 2668); also: potency is read from the fitted curve at half-maximal effect
Outline: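 Read-out: phospho-rpS6 Ser235/236 immunofluorescence normalized to propidium iodide intensity, scored as % active cells against a rapamycin (7.5 nM) threshold. Cells: Tsc2-/-, p53-/- MEFs stably expressing WT Tsc2, compound-treated 24 hrs at 37 degree Celsius.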

[15] = Quantitative high throughput screen for delayed death inhibitors of the malarial parasite plastid, 96 hour incubation (AID 488745); also: potency is read from the fitted curve at half-maximal effect; nearly all actives have a fitted effect of over 70% in size
Outline: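 Readout is firefly luciferase luminescence from an integrated reporter in P. falciparum; lower signal marks inhibited growth. Cultures at 2% hematocrit and 0.1% parasitemia were treated with compound across two generations (96 h, 37 C, 5% CO2).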

[16] = target: M-phase phosphoprotein 8 (Homo sapiens) (UniProt Q99549); test: qHTS Validation Assay for Inhibitors for MPP8 Chromodomain Interactions with Methylated Histone Tails (AID 488949);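 also: AlphaScreen signal from MPP8 chromodomain bound to biotinylated H3K9me3 peptide; top concentration of the series differs between compounds; nearly all actives have a fitted effect of over 55% in size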
Chain of M-phase phosphoprotein 8 (Homo sapiens) (Q99549 whole entry, looked up): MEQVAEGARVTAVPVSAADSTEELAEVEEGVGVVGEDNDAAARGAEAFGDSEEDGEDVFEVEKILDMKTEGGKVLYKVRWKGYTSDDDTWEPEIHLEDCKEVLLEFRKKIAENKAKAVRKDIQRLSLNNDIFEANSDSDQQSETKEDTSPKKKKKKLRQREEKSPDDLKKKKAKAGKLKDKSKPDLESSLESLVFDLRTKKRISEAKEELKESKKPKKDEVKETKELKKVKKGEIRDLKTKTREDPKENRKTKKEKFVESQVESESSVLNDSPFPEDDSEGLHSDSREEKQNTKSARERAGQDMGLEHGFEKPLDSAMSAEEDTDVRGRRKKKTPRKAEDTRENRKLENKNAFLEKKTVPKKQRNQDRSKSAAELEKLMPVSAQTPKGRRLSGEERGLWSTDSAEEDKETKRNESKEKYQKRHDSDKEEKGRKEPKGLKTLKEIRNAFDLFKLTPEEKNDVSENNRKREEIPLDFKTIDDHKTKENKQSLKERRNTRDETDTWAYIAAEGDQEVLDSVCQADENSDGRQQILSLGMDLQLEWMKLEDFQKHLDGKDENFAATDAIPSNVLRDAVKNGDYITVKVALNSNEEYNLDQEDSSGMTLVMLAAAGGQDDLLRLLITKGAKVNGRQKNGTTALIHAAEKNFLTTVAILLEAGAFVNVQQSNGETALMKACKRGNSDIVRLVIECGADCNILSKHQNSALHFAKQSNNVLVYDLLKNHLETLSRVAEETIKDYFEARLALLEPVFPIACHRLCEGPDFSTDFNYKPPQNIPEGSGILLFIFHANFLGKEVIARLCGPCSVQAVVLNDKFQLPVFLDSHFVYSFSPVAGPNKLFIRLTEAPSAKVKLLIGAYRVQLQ
Outline: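 AlphaScreen read-out: streptavidin donor and nickel chelate acceptor beads (final 10 ug/mL), 30 min in the dark at RT. Complex of 50 nM MPP8 and 50 nM b-H3(1-18)K9me3 peptide had been exposed to compounds for 30 min beforehand.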

[17] = target: Chromobox protein homolog 1 (Homo sapiens) (UniProt P83916); test: qHTS Validation Assay for Inhibitors of HP1-beta Chromodomain Interactions with Methylated Histone Tails (AID 488953); also: potency is read from the fitted curve at half-maximal effect; nearly all actives have a fitted effect of over 50% in size
Chain of Chromobox protein homolog 1 (Homo sapiens) (P83916 whole entry, looked up): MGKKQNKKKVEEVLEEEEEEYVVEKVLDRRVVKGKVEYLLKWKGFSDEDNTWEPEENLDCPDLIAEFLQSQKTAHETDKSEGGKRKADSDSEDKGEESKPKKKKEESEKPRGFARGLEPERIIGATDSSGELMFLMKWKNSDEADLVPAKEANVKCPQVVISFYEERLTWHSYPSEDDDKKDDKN
Outline: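 Disruption of preformed HP1-beta:H3K9me3 peptide complexes (both 50 nM, PBS pH 7.4 with 0.01% Tween-20) is measured by AlphaScreen after 30 min compound exposure at room temperature, using streptavidin donor and nickel chelate acceptor beads at 10 ug/mL final.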

[18] = Validation screen for small molecules that induce genotoxicity in human embryonic kidney (HEK293T) cells expressing luciferase-tagged ELG1 (AID 493106)
Outline: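 Cells were dispensed at 2,000 per well, then 23 nL compound or DMSO was pinned in. After 16 hr at 37 °C and 5% CO2, ONE-Glo reagent was added. Luciferase activity was measured following 30 min at room temperature.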

[19] = Inducers of the Endoplasmic Reticulum Stress Response (ERSR) in human glioma: Validation (AID 504836)
Outline: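 Stably transfected U87-MG human glioma cells carrying a GRP78-based luminescent sensor were seeded at 1000 cells/well, pin-dosed with compounds and incubated 16 h. Luciferase reagent was then added, and end-point luminescence was read after 10 min at room temperature.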

[20] = target: Voltage-gated inwardly rectifying potassium channel KCNH2 (Homo sapiens) (UniProt Q12809); test: qHTS Assay for Small Molecule Inhibitors of the Human hERG Channel Activity (AID 588834);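 also: potency is read from the fitted curve at half-maximal effect; lower thallium flux fluorescence means stronger hERG block; nearly all actives have a fitted effect of over 50% in size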
Chain of Voltage-gated inwardly rectifying potassium channel KCNH2 (Homo sapiens) (Q12809 whole entry, looked up): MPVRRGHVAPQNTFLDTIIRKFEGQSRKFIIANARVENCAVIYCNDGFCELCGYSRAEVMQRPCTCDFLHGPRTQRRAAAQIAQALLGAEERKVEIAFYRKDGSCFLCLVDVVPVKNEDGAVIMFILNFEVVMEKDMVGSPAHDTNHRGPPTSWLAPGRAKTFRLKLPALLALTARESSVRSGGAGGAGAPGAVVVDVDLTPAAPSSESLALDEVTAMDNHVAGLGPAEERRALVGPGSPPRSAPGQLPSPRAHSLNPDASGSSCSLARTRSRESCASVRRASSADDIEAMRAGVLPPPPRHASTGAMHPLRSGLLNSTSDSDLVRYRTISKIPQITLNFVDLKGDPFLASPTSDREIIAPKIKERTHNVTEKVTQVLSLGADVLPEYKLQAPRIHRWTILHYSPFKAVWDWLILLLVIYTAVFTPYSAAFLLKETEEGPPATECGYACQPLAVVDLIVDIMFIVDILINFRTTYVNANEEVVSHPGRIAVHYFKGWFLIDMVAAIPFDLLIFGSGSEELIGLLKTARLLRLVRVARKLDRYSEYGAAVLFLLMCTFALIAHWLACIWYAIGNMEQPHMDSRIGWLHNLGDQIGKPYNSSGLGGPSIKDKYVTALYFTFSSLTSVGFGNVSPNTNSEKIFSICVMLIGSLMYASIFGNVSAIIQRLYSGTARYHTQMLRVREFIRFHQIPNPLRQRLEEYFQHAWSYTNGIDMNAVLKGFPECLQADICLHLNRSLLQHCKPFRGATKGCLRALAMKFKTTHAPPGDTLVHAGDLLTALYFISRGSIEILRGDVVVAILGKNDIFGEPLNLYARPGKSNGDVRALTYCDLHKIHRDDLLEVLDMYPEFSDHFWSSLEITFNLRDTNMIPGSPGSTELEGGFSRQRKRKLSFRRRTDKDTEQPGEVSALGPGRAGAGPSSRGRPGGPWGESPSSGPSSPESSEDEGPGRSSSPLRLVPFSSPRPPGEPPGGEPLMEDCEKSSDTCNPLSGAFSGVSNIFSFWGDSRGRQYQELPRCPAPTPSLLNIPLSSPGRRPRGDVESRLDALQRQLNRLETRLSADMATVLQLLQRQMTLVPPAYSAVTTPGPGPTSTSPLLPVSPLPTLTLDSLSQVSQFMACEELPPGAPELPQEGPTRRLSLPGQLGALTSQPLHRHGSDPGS
Outline: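 Thallium-flux (FluxOR) read-out on FDSS: fluorescence read 10 s before and 2 min after stimulation buffer. hERG-BacMam-transduced U2OS cells, compound exposure about 10 min. AC50 by standard Hill equation.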

[21] = qHTS for compounds that reverse cellular toxicity of Amyloid beta (A-beta) peptide in yeast: LOPAC Validation Assay (AID 720559)
Outline: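 OD600 growth readout after 48 hr at 30 C; A-beta-toxic yeast plus pinned compounds in medium. Normalization: DMSO = negative, equimolar FeCl3 + clioquinol = positive.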

Measured: Potency

S=C(S)N1CCCC1
active: [1] 2 µM | [3] 3.98 µM | [4] 3.98 µM | [6] 2.82 µM | [7] 2.82 µM | [8] 3.16 µM | [9] 7.94 µM | [10] 11.2 µM | [11] 2.51 µM | [12] 2.61 µM | [13] 2.93 µM | [14] 4.65 µM | [15] 5.86 µM | [17] 44.7 µM | [20] 3.55 µM
inactive: [2] | [5] | [16] | [18] | [19] | [21]
